The supplement of paper PMC9117331

How the values were obtained:
Settings in all cases: 0.5 µM; time after treatment 48 h; PC9 signalome
PC9 [1] = assay: AKT reporter activity score (signed KS statistic vs DMSO) (signed KS statistic (-1 to 1)); higher = stronger activation of the pathway reporter relative to DMSO
PC9 [2] = assay: RAR reporter activity score (signed KS statistic vs DMSO) (signed KS statistic (-1 to 1)); higher = stronger activation of the pathway reporter relative to DMSO
PC9 [3] = assay: PKC reporter activity score (signed KS statistic vs DMSO) (signed KS statistic (-1 to 1)); higher = stronger activation of the pathway reporter relative to DMSO
PC9 [4] = assay: PKA reporter activity score (signed KS statistic vs DMSO) (signed KS statistic (-1 to 1)); higher = stronger activation of the pathway reporter relative to DMSO
PC9 [5] = assay: p38 reporter activity score (signed KS statistic vs DMSO) (signed KS statistic (-1 to 1)); higher = stronger activation of the pathway reporter relative to DMSO
PC9 [6] = assay: HIF reporter activity score (signed KS statistic vs DMSO) (signed KS statistic (-1 to 1)); higher = stronger activation of the pathway reporter relative to DMSO
PC9 [7] = assay: ERK reporter activity score (signed KS statistic vs DMSO) (signed KS statistic (-1 to 1)); higher = stronger activation of the pathway reporter relative to DMSO
PC9 [8] = assay: JNK reporter activity score (signed KS statistic vs DMSO) (signed KS statistic (-1 to 1)); higher = stronger activation of the pathway reporter relative to DMSO
PC9 [9] = assay: WNT reporter activity score (signed KS statistic vs DMSO) (signed KS statistic (-1 to 1)); higher = stronger activation of the pathway reporter relative to DMSO
PC9 [10] = assay: NFkB reporter activity score (signed KS statistic vs DMSO) (signed KS statistic (-1 to 1)); higher = stronger activation of the pathway reporter relative to DMSO
PC9 [11] = assay: YAP/TAZ reporter activity score (signed KS statistic vs DMSO) (signed KS statistic (-1 to 1)); higher = stronger activation of the pathway reporter relative to DMSO

Row | Structure (SMILES) | AKT reporter activity score (PC9 [1]) | RAR reporter activity score (PC9 [2]) | PKC reporter activity score (PC9 [3]) | PKA reporter activity score (PC9 [4]) | p38 reporter activity score (PC9 [5]) | HIF reporter activity score (PC9 [6]) | ERK reporter activity score (PC9 [7]) | JNK reporter activity score (PC9 [8]) | WNT reporter activity score (PC9 [9]) | NFkB reporter activity score (PC9 [10]) | YAP/TAZ reporter activity score (PC9 [11])
1 | O=C(/C=C/c1cccc(S(=O)(=O)Nc2ccccc2)c1)NO [Belinostat (PXD101)] | -0.067 | 0.675 | 0.12 | -0.172 | -0.223 | 0.488 | -0.315 | -0.122 | 0.155 | 0.0869 | 0.484
2 | CC(=O)Nc1cccc(-n2c(=O)n(C3CC3)c(=O)c3c(Nc4ccc(I)cc4F)n(C)c(=O)c(C)c32)c1 | 0.278 | 0.158 | -0.0489 | -0.226 | 0.0617 | -0.114 | -0.491 | 0.181 | 0.129 | 0.158 | 0.324
3 | COc1ccc(-c2cc3c(C)nc(N)nc3n([C@H]3CC[C@H](OCCO)CC3)c2=O)cn1 | -0.424 | 0.107 | -0.0883 | -0.172 | -0.364 | -0.153 | 0.0981 | -0.166 | 0.0844 | -0.0647 | 0.155
4 | Cn1cnc2c(F)c(Nc3ccc(Br)cc3Cl)c(C(=O)NOCCO)cc21 [AZD6244 (Selumetinib)] | 0.282 | -0.154 | -0.074 | -0.0961 | 0.0759 | -0.125 | -0.348 | 0.145 | 0.091 | 0.0644 | 0.164
5 | C#CCC(Cc1cnc2nc(N)nc(N)c2n1)c1ccc(C(=O)N[C@@H](CCC(=O)O)C(=O)O)cc1 (some centres undefined) [Pralatrexate(Folotyn)] | -0.334 | 0.231 | 0.0797 | -0.237 | -0.0729 | 0.149 | -0.257 | 0.0731 | 0.0527 | 0.0639 | 0.223
6 | C=CC(=O)Nc1cccc(Sc2nc(Nc3ccc(N4CCN(C)CC4)cc3)ncc2Cl)c1 | -0.364 | 0.467 | 0.0576 | -0.418 | -0.318 | 0.106 | -0.698 | 0.15 | 0.172 | 0.174 | 0.338
7 | CCN1CCN(Cc2ccc(Nc3ncc(F)c(-c4cc(F)c5nc(C)n(C(C)C)c5c4)n3)nc2)CC1 | -0.454 | 0.2 | 0.128 | -0.473 | -0.118 | 0.484 | 0.0461 | 0.34 | 0.767 | 0.239 | 0.183
8 | Cc1cc(C(=O)NOCCO)c(Nc2ccc(I)cc2F)n(C)c1=O | -0.0809 | 0.337 | 0.0992 | -0.257 | 0.108 | 0.0532 | -0.629 | 0.22 | 0.0922 | 0.224 | 0.448
9 | CC(C)NC[C@@H](C(=O)N1CCN(c2ncnc3c2[C@H](C)C[C@H]3O)CC1)c1ccc(Cl)cc1 [Ipatasertib (GDC-0068)] | -0.688 | -0.297 | -0.0598 | 0.241 | -0.0739 | -0.228 | 0.0863 | -0.0989 | 0.0644 | 0.0919 | -0.0823
10 | O=C(Nc1cc(C(F)(F)F)cc(C(F)(F)F)c1)c1cc(Cl)ccc1O | -0.694 | 0.372 | 0.146 | -0.27 | 0.0561 | 0.485 | -0.0507 | 0.113 | 0.101 | 0.111 | 0.257
11 | COc1ccc(-c2ccc3c(N4CCOCC4)nc(N4C[C@@H](C)O[C@@H](C)C4)nc3n2)cc1CO | -0.124 | -0.302 | -0.0717 | -0.114 | -0.0964 | -0.246 | 0.079 | 0.0459 | 0.0519 | 0.0599 | -0.085
12 | CN1CCN(c2nc(C3=C(c4c[nH]c5ccccc45)C(=O)NC3=O)c3ccccc3n2)CC1 [Sotrastaurin (AEB071)] | 0.195 | -0.104 | 0.0333 | 0.144 | 0.268 | 0.0348 | -0.0912 | 0.155 | 0.0742 | -0.26 | -0.0765
13 | COc1cc2ncnc(Nc3ccc(F)c(Cl)c3)c2cc1OCCCN1CCOCC1 [Gefitinib (Iressa)] | -0.363 | 0.5 | 0.0998 | -0.3 | -0.282 | 0.136 | -0.664 | 0.166 | 0.25 | 0.184 | 0.4
14 | Cc1ccc([N+](=O)[O-])cc1S(=O)(=O)N(C)/N=C/c1cnc2ccc(Br)cn12 | -0.252 | 0.101 | 0.105 | -0.347 | -0.118 | 0.178 | -0.147 | 0.157 | 0.207 | 0.0772 | 0.169
15 | CCn1c(-c2nonc2N)nc2c(C#CC(C)(C)O)ncc(OC[C@H]3CCCNC3)c21 | -0.513 | -0.292 | -0.0561 | 0.119 | -0.189 | -0.224 | 0.134 | 0.058 | 0.151 | 0.0699 | -0.0459
16 | CC(C)n1nc(-c2ccc3oc(N)nc3c2)c2c(N)ncnc21 | -0.075 | 0.0862 | 0.0627 | 0.217 | -0.392 | -0.124 | -0.188 | -0.194 | 0.164 | 0.0979 | 0.144
17 | Cn1c(=O)c(F)c(Nc2ccc(I)cc2F)c2c(=O)n(C[C@@H](O)CO)cnc21 | 0.104 | 0.28 | 0.0748 | -0.176 | 0.193 | 0.0238 | -0.525 | 0.245 | -0.0866 | 0.274 | 0.513
18 | COc1ncc(-c2ccc3nccc(-c4ccnnc4)c3c2)cc1NS(=O)(=O)c1ccc(F)cc1F | -0.778 | 0.43 | 0.0478 | -0.254 | -0.499 | 0.0783 | -0.33 | -0.305 | 0.123 | 0.192 | 0.18
19 | CO[C@H]1C[C@@H]2CC[C@@H](C)[C@@](O)(O2)C(=O)C(=O)N2CCCC[C@H]2C(=O)O[C@H]([C@H](C)C[C@@H]2CC[C@@H](OP(C)(C)=O)[C@H](OC)C2)CC(=O)[C@H](C)/C=C(\C)[C@@H](O)[C@@H](OC)C(=O)[C@H](C)C[C@H](C)/C=C/C=C/C=C/1C [Deforolimus (MK-8669)] | 0.241 | -0.292 | -0.044 | 0.262 | 0.178 | -0.232 | 0.0405 | -0.0745 | 0.0613 | 0.151 | 0.142
